Ten molecules from the supplement of paper PMC4723716 can be followed below.

Molecules are shown by their SMILES. ± gives the uncertainty stated by the source. Whole data set: some 9,900 compounds, median “viability index relative to DMSO control” near 1, cut for the lowest 2% near 0.85. The entries come from a sample that favours the lowest values as a whole.

This assay concerns Plasmodium falciparum NF54 stage V gametocytes. In words: viability index relative to DMSO control (fraction); higher = less gametocyte killing. The note with it: 2.5 µM, library set: Broad Institute DOS, incubation time: 72 h. The method, then: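 Broad DOS informer set and blood-stage-active DOS compounds screened in duplicate at 2.5 µM against P. falciparum NF54 stage V gametocytes with the serum-free one-step SaLSSA (1536-well): 72 h at 37 °C under low oxygen, then saponin lysis and MitoTracker Red CMXRos staining, with high-content imaging. Viability index = viable-object count divided by the plate mean of DMSO wells (0 = killed, about 1 = inactive).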
`O=C1CNC[C@@H]2[C@H](c3ccc(Br)cc3)[C@H](CO)N12` returned a viability index of 0.992 ± 0.074.
`C/C=C/c1ccc([C@@H]2[C@@H]3CN(C(=O)C4CCOCC4)C[C@H]2N3)cc1` yielded a viability index of 1.06 ± 0.011.
Take `O=C1CNC[C@H]2[C@H](c3ccc(Br)cc3)[C@H](CO)N12`: the viability index is 1.05 ± 0.023.
The molecule `C[C@@H]1CN([C@@H](C)CO)C(=O)CCCn2cc(nn2)CO[C@@H]1CN(C)C(=O)Oc1ccc2ccccc2c1` had a viability index of 1.05 ± 0.019.
Molecule `COc1cccc(-c2ccc([C@H]3[C@@H](CO)N4CCCCN(C(=O)Cc5ccncc5)C[C@H]34)cc2)c1` had a viability index of 1.06 ± 0.046.
`O=C1CNC[C@H]2[C@@H](c3ccc(Br)cc3)[C@H](CO)N12` showed a viability index of 0.837 ± 0.14.
As for `O=C(Cc1ccncc1)N1CCCCN2[C@@H](CO)[C@H](c3ccc(C#Cc4ccccc4F)cc3)[C@@H]2C1`, the viability index was found to be 0.84 ± 0.22.
Next, `O=C(Cc1ccncc1)N1CCCCN2[C@H](CO)[C@@H](c3ccc(C#Cc4ccccc4F)cc3)[C@@H]2C1`: 0.9619 ± 0.0014; `O=C(O)C[C@@H]1CC[C@H]2NC[C@@H](O)COC[C@@H]2O1`: 1.13 ± 0.034.
Regarding `O=C(Cc1ccncc1)N1CCCCN2[C@@H](CO)[C@@H](c3ccc(C#Cc4ccccc4F)cc3)[C@@H]2C1`, the viability index worked out at 0.964 ± 0.047.
